The nature of assay [1]: P. berghei load reduction in hepatocytes – cell-based, HepG2, luciferase luminescence, HepG2 viability, primary screen (AID 624349; in the data active means parasite load remaining mostly below about 12%, no sharp cut-off; inactive means mostly above about 10%;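 further: 100% = mean of DMSO negative control wells on the same plate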). As to conditions: P. berghei liver stage in HepG2, luciferase luminescence, concentration not given here; parasite load remaining: stronger effect = lower value; viability: measured here: HepG2 viability without parasites.
The nature of assay [2]: signal quenchers or enhancers, Cy5 substrate/SSB – biochemical, NIH Clinical Collection, E. coli SSB, artefact control for HCV NS3 helicase inhibitor project (AID 743268; call rule not given here). The settings on record: Cy5-oligo bound E. coli SSB, fluorescence interference.
In assay [3] the test system is Hepatitis C virus NS3 helicase. In words: blockers of NS3h binding to DNA – biochemical, fluorescence polarization, NIH Clinical Collection, primary screen (AID 743270; call rule not given here). The settings on record: NS3 helicase binding to Cy5-dT15 DNA, stronger effect = higher value, concentration not given here. In general terms: Polarisation of emitted light reports the rotation of a fluorescent probe.

Assay [4] addresses Single-stranded DNA-binding protein (Escherichia coli (strain K12)) (UniProt P0AGE0). In words: SSB-ssDNA binding inhibitors – biochemical, fluorescence polarization, NIH Clinical Collection, counter-screen for HCV NS3 helicase inhibitor project (AID 743271; in the data active means inhibition above about 28%). As to conditions: E. coli SSB-DNA binding, stronger effect = higher value, concentration not given here.
Assay [5] in a line: compounds distorting NS3 helicase fluorescence signal – biochemical, NIH Clinical Collection, artefact control for HCV NS3 helicase inhibitor project (AID 743272; call rule not given here;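 further: HCV NS3 helicase with a Cy5 labelled single stranded DNA probe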). As to conditions: fluorescence interference counterscreen, HCV NS3 helicase assay; stronger effect = lower value.
The target in assay [6] is 6-phosphogluconate dehydrogenase, decarboxylating (Homo sapiens) (UniProt P52209). Put plainly: inhibition of human phosphogluconate dehydrogenase – biochemical, recombinant enzyme, NADPH absorbance, primary screen (AID 1159550;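 active means at least 20% inhibition of 6-phosphogluconate dehydrogenase activity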). As to conditions: recombinant 6PGD, NADPH absorbance 341 nm; at 10 µM; stronger effect = higher value.
Assay [7] in a line: viability loss with induced miR-34 in A549 – imaging, A549 dox-inducible miR-34, nuclei and caspase counts, primary screen (AID 1347080;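 active means compounds whose cell count with miR-34 switched on is under 0.7 times the count with it off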). As to conditions: A549 miR-34 inducible, Hoechst nuclei count, 48 h.
Assay [8] can be described thus: MELAS cybrid and Rieske KO viability enhancers – cell-based, MELAS cybrids, Rieske KO mouse fibroblasts, CellTiter-Glo, primary screen (AID 1508586;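 active means mean z-score across replicates of 1.96 or higher in either the MELAS or the Rieske mutant cell line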;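 further: z relative to plate mean and SD of compound and empty wells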). The settings on record: low glucose. In general terms: In ATP-based viability assays light output follows the ATP content of the culture.
Assay [9] concerns the target NAD(+) hydrolase SARM1 (Homo sapiens) (UniProt Q6SZW1). Put plainly: blocking NAD cleavage by SARM1 SAM-TIR – cell lysate, NAD-Glo luminescence (AID 1508614;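 active means compound whose remaining NAD level is above about 45 nM, limit read from the data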). As to conditions: SAM-TIR HEK293T lysate NADase, at 1 µM, stronger effect = higher value.
The target in assay [10] is Mitogen-activated protein kinase 7 (Homo sapiens) (UniProt Q13164). In words: Gal4-ERK5 driven luciferase induction – cell-based, HTS, primary screen (AID 1508626;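 active means luciferase signal above three times the same-plate solvent-only control wells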;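 further: luciferase driven by Gal4-ERK5 fusion binding five Gal4 sites before minimal TATA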). As to conditions: HeLa Gal4-ERK5 transactivation, 18 h, at 5 µM, stronger effect = higher value.
The nature of assay [11]: galactose survival enhancers in mitochondrial complex I cybrids – cell-based, galactose medium, ATP luminescence, primary screen (AID 1645843;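 active means z-score of at least 1.8 in each of two replicates, scored against plate mean and spread of sample wells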;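 further: positive z means more ATP and so rescue of galactose-driven cybrid death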). As to conditions: complex I mutant cybrid cells, 72 h, stronger effect = higher value.
A further assay has as its system F380Y. Put plainly: BK channel mutant inhibitors and activators – cell-based, U2OS BacMam, thallium flux, beta subunits, selectivity assay, profiling panel (AID 1259406).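 Further: initial slope of Thallos dye fluorescence rise after thallium is added; log ratio against the mean of 0.3% DMSO vehicle wells on the same plate.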 The settings on record: U2OS BacMam BK variants, at 30 µM.
Another assay concerns F380Y/beta2Delta. The assay is described as above. The settings on record: U2OS BacMam BK variants, at 30 µM.
Assay [12] has as its target Calcium-activated potassium channel subunit alpha-1 (Homo sapiens) + Leucine-rich repeat-containing protein 26 (Homo sapiens) (UniProt Q12791+Q2I0M4). The assay is described as above. The settings on record: U2OS BacMam BK variants, F380Y/Slo1WT/gamma1, at 30 µM.
The next assay deals with R275C. Described as above. The settings on record: U2OS BacMam BK variants, at 30 µM.
The test system of another assay is R275C/beta1. The description is as above. The settings on record: U2OS BacMam BK variants, at 30 µM.
The test system of the next assay is R275C/beta2Delta. The assay is described as above. The settings on record: U2OS BacMam BK variants, at 30 µM.
Assay [13] in a line: modulation of C. elegans fzo-1 (AID 1259413; call rule not given here;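 further: fzo-1 mutant C. elegans worms in liquid wells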). The settings on record: C. elegans fzo-1 modulator screen, mean read-out; stronger effect = higher value.
Setting [14] is: stronger effect = lower value, cell number ratio, induced over uninduced.
[15] abbreviates: measured here: relative caspase fold change +Dox/-Dox.
The mark [16] stands for this setting: measured here: total cells with miR-34 induction, stronger effect = lower value.
The mark [17] stands for this setting: measured here: total cells without miR-34 induction.
Where [18] appears, read: MELAS cybrid survival, CellTiter-Glo 48 h, stronger effect = higher value.
Where [19] appears, read: Rieske KO mouse fibroblast survival, CellTiter-Glo 72 h.

Where “and” joins values, the source holds several entries; their conditions need not be identical. Equal values may be shown once. Calls of active or inactive are those of the source.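 How the source made its calls, unless noted: active means thallium flux through the channel raised or lowered by more than 3 SD from vehicle-only wells, actives on both sides; inactive means the rest.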

Sequence of Calcium-activated potassium channel subunit alpha-1 (Homo sapiens) + Leucine-rich repeat-containing protein 26 (Homo sapiens) (Q2I0M4 whole entry, looked up, one chain of several): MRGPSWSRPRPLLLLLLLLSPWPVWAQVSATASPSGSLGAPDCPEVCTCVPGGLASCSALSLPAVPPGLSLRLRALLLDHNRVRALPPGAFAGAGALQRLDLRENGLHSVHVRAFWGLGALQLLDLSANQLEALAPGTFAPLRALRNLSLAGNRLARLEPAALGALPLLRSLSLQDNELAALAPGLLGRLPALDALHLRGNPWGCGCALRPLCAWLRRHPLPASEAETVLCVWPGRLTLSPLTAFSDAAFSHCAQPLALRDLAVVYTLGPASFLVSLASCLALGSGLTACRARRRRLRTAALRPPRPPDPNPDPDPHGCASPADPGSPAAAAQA
Sequence of 6-phosphogluconate dehydrogenase, decarboxylating (Homo sapiens) (P52209 whole entry, looked up): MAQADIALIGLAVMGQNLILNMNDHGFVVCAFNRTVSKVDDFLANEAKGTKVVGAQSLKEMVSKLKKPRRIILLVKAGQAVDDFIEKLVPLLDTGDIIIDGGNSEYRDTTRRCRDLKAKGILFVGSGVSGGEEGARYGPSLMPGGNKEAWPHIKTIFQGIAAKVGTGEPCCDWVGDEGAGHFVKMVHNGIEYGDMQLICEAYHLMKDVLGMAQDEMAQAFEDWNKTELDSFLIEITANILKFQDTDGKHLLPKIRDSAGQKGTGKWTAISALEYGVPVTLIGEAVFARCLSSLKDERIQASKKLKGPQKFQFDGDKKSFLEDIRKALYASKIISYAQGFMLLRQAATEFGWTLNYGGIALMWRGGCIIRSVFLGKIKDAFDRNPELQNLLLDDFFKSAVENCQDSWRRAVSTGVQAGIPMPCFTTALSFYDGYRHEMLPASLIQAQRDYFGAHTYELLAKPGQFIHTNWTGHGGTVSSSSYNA
Sequence of NAD(+) hydrolase SARM1 (Homo sapiens) (Q6SZW1 whole entry, looked up, the tested form may be a part): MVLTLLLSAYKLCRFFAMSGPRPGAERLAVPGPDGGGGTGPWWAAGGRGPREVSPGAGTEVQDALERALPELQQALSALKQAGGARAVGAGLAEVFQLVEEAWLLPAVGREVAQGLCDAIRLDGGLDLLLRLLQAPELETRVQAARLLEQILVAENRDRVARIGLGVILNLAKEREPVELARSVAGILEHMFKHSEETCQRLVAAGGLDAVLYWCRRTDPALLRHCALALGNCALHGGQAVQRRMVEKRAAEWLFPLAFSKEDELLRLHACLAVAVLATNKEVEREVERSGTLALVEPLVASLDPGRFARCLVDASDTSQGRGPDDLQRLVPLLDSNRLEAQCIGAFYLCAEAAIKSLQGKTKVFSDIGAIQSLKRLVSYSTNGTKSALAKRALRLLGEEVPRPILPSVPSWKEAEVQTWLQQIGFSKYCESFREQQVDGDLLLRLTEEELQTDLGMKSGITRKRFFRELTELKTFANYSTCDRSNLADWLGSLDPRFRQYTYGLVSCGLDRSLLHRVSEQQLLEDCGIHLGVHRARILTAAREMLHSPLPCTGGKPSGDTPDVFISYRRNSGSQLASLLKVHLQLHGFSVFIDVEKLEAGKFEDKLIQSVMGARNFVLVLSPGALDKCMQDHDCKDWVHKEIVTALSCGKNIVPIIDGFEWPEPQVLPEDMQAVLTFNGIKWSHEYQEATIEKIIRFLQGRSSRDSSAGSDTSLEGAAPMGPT
Sequence of Mitogen-activated protein kinase 7 (Homo sapiens) (Q13164 whole entry, looked up, the tested form may be a part): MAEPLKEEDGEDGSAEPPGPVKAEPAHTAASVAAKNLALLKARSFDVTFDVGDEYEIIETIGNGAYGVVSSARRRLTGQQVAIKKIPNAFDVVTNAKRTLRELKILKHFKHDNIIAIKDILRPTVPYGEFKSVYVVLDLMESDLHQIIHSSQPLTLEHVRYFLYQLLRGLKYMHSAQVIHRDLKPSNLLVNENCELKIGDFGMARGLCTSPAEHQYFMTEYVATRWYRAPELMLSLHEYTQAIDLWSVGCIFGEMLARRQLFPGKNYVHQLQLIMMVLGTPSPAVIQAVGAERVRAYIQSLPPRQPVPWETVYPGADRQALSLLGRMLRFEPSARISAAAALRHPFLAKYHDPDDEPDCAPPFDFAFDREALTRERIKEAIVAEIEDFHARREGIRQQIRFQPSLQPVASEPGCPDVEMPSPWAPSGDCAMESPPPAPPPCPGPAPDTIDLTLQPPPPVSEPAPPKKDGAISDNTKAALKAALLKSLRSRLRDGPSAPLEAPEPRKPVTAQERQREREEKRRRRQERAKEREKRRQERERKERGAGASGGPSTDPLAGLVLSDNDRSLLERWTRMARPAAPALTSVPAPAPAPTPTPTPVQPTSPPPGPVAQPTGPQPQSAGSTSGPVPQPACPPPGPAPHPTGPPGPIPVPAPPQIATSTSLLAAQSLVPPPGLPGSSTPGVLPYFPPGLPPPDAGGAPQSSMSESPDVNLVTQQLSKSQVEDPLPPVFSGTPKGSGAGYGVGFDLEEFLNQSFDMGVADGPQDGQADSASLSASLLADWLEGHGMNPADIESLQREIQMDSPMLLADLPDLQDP

What is called viability is a read-out of living cells in per cent, often relative to untreated cells. One may read the inhibition as the drop in the measured response relative to a control, in per cent. Turning to `CCC(=O)OCC(=O)[C@@]1(OC(=O)CC)[C@@H](C)C[C@H]2[C@@H]3CCC4=CC(=O)C=C[C@]4(C)[C@@]3(Cl)[C@@H](O)C[C@@]21C`, the parasite load remaining in assay [1] was 87.4% (inactive) and 97.8% (inactive). Further, the viability in [1] was 126% and 93.5%. Also, the figures for the fluorescence ratio in assay [2] and in [5] were 1.01 (inactive) and 0.96 (inactive), respectively. The inhibition in [3] is 0.45% (inactive); in assay [4], 2.57% (inactive); in assay [6], -4.35% (inactive). Also, the fold change in [7] (setting [14]) was 0.914 (inactive) and 0.792 (inactive); in assay [7] (setting [15]) it was 1.6 and 1.23. Further, the cell count is 6840 and 6120 in assay [7] (setting [16]); 7490 and 7730 in [7] (setting [17]). Further, the z-score was 0.616 (inactive) in assay [8] (setting [18]), 1.23 in assay [8] (setting [19]) and -1.24 (inactive) in assay [11]. Also, in [9], the remaining NAD was 10 nM (inactive). Also, the luciferase signal in assay [10] is 188 AU (inactive). The log fold change Tl+ flux in the assay with F380Y is -0.163 (active); in the assay with F380Y/beta2Delta, -0.0617 (inactive); in assay [12] it was 0.021 (inactive); with R275C it was -0.105 (active); in the assay on R275C/beta1, 0.0418 (inactive); with R275C/beta2Delta, 0.0132 (inactive).
Regarding `CC1(C)S[C@@H]2[C@H](NC(=O)[C@H](N)c3ccc(O)cc3)C(=O)N2[C@H]1C(=O)O`, the parasite load remaining in [1] was 78% (inactive) and 120% (inactive) and 88.8% (inactive). The viability in assay [1] is 117% and 121% and 76%. For the same compound, the fluorescence ratio was 1.01 (inactive) in assay [2] and 1 (inactive) in assay [5]. In addition, the values for the inhibition in assay [3], in assay [4] and in [6] were -4.09% (inactive), 7.91% (inactive) and 8.62% (inactive), respectively. Also, in [13], the mean signal is 239 (inactive). Besides, the fold change in [7] (setting [14]) is 0.943 (inactive) and 0.821 (inactive); in [7] (setting [15]) it was 1.29 and 1.62. The cell count was 10300 and 8970 in [7] (setting [16]); 10900 in assay [7] (setting [17]). Moreover, the z-score in assay [8] (setting [18]) was 0.664 (inactive); in assay [8] (setting [19]), 0.115; in assay [11], 0.84 (inactive). The remaining NAD in assay [9] was 10 nM (inactive). In addition, the luciferase signal in [10] is 56 AU (inactive). In addition, the log fold change Tl+ flux with F380Y was -0.0516 (inactive); with F380Y/beta2Delta, -0.0816 (active); in [12], 0.0259 (inactive); in the assay on R275C, 0.00882 (inactive); with R275C/beta1, 0.0045 (inactive); in the assay on R275C/beta2Delta, -0.0233 (inactive).
`C#C[C@]1(O)CC[C@H]2[C@@H]3CCC4=CC(=O)CC[C@@H]4[C@H]3CC[C@@]21C`: the fluorescence ratio in assay [2] and in [5] was 0.96 (inactive) each time. The inhibition in assay [3] was 1.36% (inactive); in [4], 3.34% (inactive); in [6] it was -1.74% (inactive). Also, the fold change was 0.992 (inactive) and 0.97 (inactive) and 0.797 (inactive) in assay [7] (setting [14]); 3.48 and 0.712 and 1.56 in [7] (setting [15]). Moreover, the cell count in [7] (setting [16]) is 9410 and 9190 and 8090; in [7] (setting [17]) it was 9490 and 9470 and 10100. For the same compound, the z-score in assay [8] (setting [18]) is 0.108 (inactive) and 0.243 (inactive); in assay [8] (setting [19]) it was 0.0145 and -0.237; in assay [11], -0.71 (inactive) and 0.54 (inactive). Further, in assay [9], the remaining NAD was 10 nM (inactive). Also, in assay [10], the luciferase signal was 48 AU (inactive). Besides, the log fold change Tl+ flux is 0.0234 (inactive) with F380Y; 0.0279 (inactive) with F380Y/beta2Delta; 0.0181 (inactive) in [12]; 0.0301 (inactive) in the assay with R275C; 0.0324 (inactive) in the assay with R275C/beta1; 0.062 (inactive) with R275C/beta2Delta.

For the origin of these results see PubChem BioAssay.
